Results as given in PubChem BioAssay AID1259313 (Sanford-Burnham Center for Chemical Genomics, 2017).
Out of some 340,000 compounds screened, about 8,500 (2.5%) were called active. The sample holds actives, similar compounds and a random draw of the others, so the mix is not that of the screen. A number with no mark means an inactive call.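 Rule for the calls: active = melting temperature shift of at least 10% of the positive control shift, at one fixed dose; inactive = the rest.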

What follows are molecules tested on Glutamate receptor ionotropic, NMDA 3A (GRIN3A) ligand-binding domain (assay: NR3A LBD thermal stabilization by compounds – biophysical, differential scanning fluorimetry, uHTS, primary screen (AID 1259313)). Details: at 25 µM, active compounds read high.
`CC[N+]1(C)CCCC(OC(=O)C(O)(c2ccccc2)c2ccccc2)C1` (stereo not given) was tested, and the Tm shift relative to glycine control was 1.89%. `O=C(CCNS(=O)(=O)c1ccccc1)Nc1ccc(Cl)cc1C(=O)c1ccccc1` gave a Tm shift relative to glycine control of -5.82%. With `COc1ccc(N2C(=O)/C(=C/c3ccco3)C(=O)NC2=S)cc1` the Tm shift relative to glycine control was 10.6% (active). `COc1cccc(N2C(=O)NC(=O)/C(=C\c3ccc([N+](=O)[O-])s3)C2=O)c1` gave a Tm shift relative to glycine control of -7.7%. `CCNc1nc2[nH]c(=O)c3c(c2s1)OC(N)=C(C#N)C3c1cccs1` (stereo not given) showed a Tm shift relative to glycine control of 1.75%. For `O=C1NC(=O)N(Cc2ccco2)C(=O)/C1=C\c1ccc(-c2ccc(F)cc2)o1`, the Tm shift relative to glycine control was 0.53%. With `CC1=C(C(=O)Nc2ccccc2)S(=O)(=O)CCO1` the Tm shift relative to glycine control was 0.53%. `CCCCCCCCCCCCn1ccc(=N)cc1` was tested, and the Tm shift relative to glycine control was 20.8% (active). For `O=C(COC(=O)c1ccccc1)Nc1ccc(Cl)cc1C(=O)c1ccccc1`, the Tm shift relative to glycine control was 12.2% (active). In the case of `Cc1cc(N2C(=O)C3CCCN3C2c2ccc(Cl)c(Cl)c2)no1` (stereo not given), the Tm shift relative to glycine control is reported as 0.27%. `COCCNC(=O)CN1C2CCC1CC(O)(c1cccnc1)C2` (stereo not given) gave a Tm shift relative to glycine control of 0.09%. With `CCN1C(=O)NC(=O)C2(CCCC2)C1=O` the Tm shift relative to glycine control was 1.88%. With `O=C(Nc1cccc2ccccc12)N1CCC2(CC1)OCCO2` the Tm shift relative to glycine control was 0%. `CN1CCN(C(=S)SCC(=O)Nc2ccc(Cl)cc2C(=O)c2ccccc2)CC1` was tested, and the Tm shift relative to glycine control was 3.94%. In the case of `CCN1C(=O)C(=Cc2c(C)n(CC(=O)NCC3CCCO3)c3ccccc23)C(=O)N(CC)C1=S` (stereo not given), the Tm shift relative to glycine control is reported as 0.27%.
